PubChem BioAssay AID1159580 (chemical genetic matrix, 2015)
In all, about 5,500 compounds went through this assay and about 2,000 (36%) were called active. Roughly 18% stayed inconclusive and do not appear here. The list shows a part of the results. A number with no mark means an inactive call. Rule as the data show it: active = normalized growth mostly below about 0.91 (no sharp cut-off); inconclusive = no clear call, values can overlap the other calls; inactive = mostly above about 0.92.

Experiment: chemical genetic growth profiling, strain panel (AID 1159580);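 also: tested at 20 µM; growth read once vehicle control cultures reached saturation at 30 °C; 1 = growth at the plate median or of vehicle wells; lower values mean less growth of the strain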
Conditions: S. cerevisiae deletion strains, growth OD

Question: With Cc1c(C)c(C)c(C(O)c2ccccc2)c(C)c1C (stereo unspecified) as the compound, how does the normalized growth (locus YAR019C, strain CDC15, active compounds read low) read?
Answer: 1

Question: And the normalized growth (locus YBL105C, strain PKC1, active compounds read low)?
Answer: 1.01

Question: And the normalized growth (locus YBR135W, strain CKS1, active compounds read low)?
Answer: 1

Question: And the normalized growth (locus YBR136W, strain MEC1, active compounds read low)?
Answer: 1

Question: What about the normalized growth (locus YBR160W, strain CDC28, active compounds read low) of the same compound?
Answer: 1.01

Question: And the normalized growth (locus YDL017W, strain CDC7, active compounds read low)?
Answer: 1.01

Question: What about the normalized growth (locus YDL028C, strain MPS1, active compounds read low) of the same compound?
Answer: 1

Question: What about the normalized growth (locus YDL101C, strain DUN1, active compounds read low) of the same compound?
Answer: 0.998

Question: What about the normalized growth (locus YDL108W, strain KIN28, active compounds read low) of the same compound?
Answer: 1.01

Question: And the normalized growth (locus YDL132W, strain cdc53, active compounds read low)?
Answer: 0.998

Question: And the normalized growth (locus YDL214C, strain PRR2, active compounds read low)?
Answer: 0.858

Question: What about the normalized growth (locus YDR052C, strain DBF4, active compounds read low) of the same compound?
Answer: 0.989

Question: What about the normalized growth (locus YDR054C, strain cdc34, active compounds read low) of the same compound?
Answer: 0.991

Question: And the normalized growth (locus YDR226W, strain ADK1, active compounds read low)?
Answer: 0.993

Question: What about the normalized growth (locus YDR477W, strain SNF1, active compounds read low) of the same compound?
Answer: 0.846

Question: What about the normalized growth (locus YER123W, strain YCK3, active compounds read low) of the same compound?
Answer: 0.786

Question: What about the normalized growth (locus YER133W, strain GLC7, active compounds read low) of the same compound?
Answer: 0.843

Question: What about the normalized growth (locus YFL009W, strain cdc4, active compounds read low) of the same compound?
Answer: 0.994

Question: And the normalized growth (locus YFL029C, strain CAK1, active compounds read low)?
Answer: 1

Question: And the normalized growth (locus YFR003C, strain YPI1, active compounds read low)?
Answer: 1

Question: And the normalized growth (locus YFR019W, strain FAB1, active compounds read low)?
Answer: 0.868

Question: What about the normalized growth (locus YFR028C, strain CDC14, active compounds read low) of the same compound?
Answer: 0.997

Question: What about the normalized growth (locus YGR040W, strain KSS1, active compounds read low) of the same compound?
Answer: 0.862

Question: What about the normalized growth (locus YGR052W, strain FMP48, active compounds read low) of the same compound?
Answer: 0.75

Question: What about the normalized growth (locus YGR092W, strain DBF2, active compounds read low) of the same compound?
Answer: 0.703

Question: And the normalized growth (locus YHR030C, strain SLT2, active compounds read low)?
Answer: 0.442 (active)

Question: What about the normalized growth (locus YHR079C, strain IRE1, active compounds read low) of the same compound?
Answer: 0.742

Question: What about the normalized growth (locus YHR082C, strain KSP1, active compounds read low) of the same compound?
Answer: 0.779

Question: What about the normalized growth (locus YHR205W, strain SCH9, active compounds read low) of the same compound?
Answer: 0.775

Question: What about the normalized growth (locus YIL147C, strain SLN1, active compounds read low) of the same compound?
Answer: 1.01

Question: And the normalized growth (locus YJL095W, strain BCK1, active compounds read low)?
Answer: 0.602

Question: What about the normalized growth (locus YJL128C, strain PBS2, active compounds read low) of the same compound?
Answer: 0.914

Question: What about the normalized growth (locus YJL157C, strain FAR1, active compounds read low) of the same compound?
Answer: 0.884

Question: What about the normalized growth (locus YJR016C, strain ILV3, active compounds read low) of the same compound?
Answer: 1

Question: And the normalized growth (locus YJR066W, strain TOR1 (second series), active compounds read low)?
Answer: 0.84

Question: And the normalized growth (locus YJR066W, strain TOR1, active compounds read low)?
Answer: 0.817

Question: And the normalized growth (locus YKL048C, strain ELM1, active compounds read low)?
Answer: 0.867

Question: What about the normalized growth (locus YKL067W, strain YNK1, active compounds read low) of the same compound?
Answer: 0.873

Question: What about the normalized growth (locus YKL101W, strain HSL1, active compounds read low) of the same compound?
Answer: 0.781

Question: What about the normalized growth (locus YKL193C, strain SDS22, active compounds read low) of the same compound?
Answer: 1

Question: What about the normalized growth (locus YKL203C, strain TOR2, active compounds read low) of the same compound?
Answer: 0.894

Question: And the normalized growth (locus YLR113W, strain HOG1, active compounds read low)?
Answer: 0.609 (active)

Question: What about the normalized growth (locus YLR133W, strain CKI1, active compounds read low) of the same compound?
Answer: 0.873

Question: What about the normalized growth (locus YLR403W, strain SFP1, active compounds read low) of the same compound?
Answer: 0.847

Question: What about the normalized growth (locus YML070W, strain DAK1, active compounds read low) of the same compound?
Answer: 0.75

Question: And the normalized growth (locus YMR001C, strain CDC5, active compounds read low)?
Answer: 1

Question: And the normalized growth (locus YMR205C, strain PFK2 (second series), active compounds read low)?
Answer: 0.849

Question: What about the normalized growth (locus YMR277W, strain FCP1, active compounds read low) of the same compound?
Answer: 1

Question: What about the normalized growth (locus YNL006W, strain LST8, active compounds read low) of the same compound?
Answer: 1.01

Question: What about the normalized growth (locus YNL020C, strain ARK1, active compounds read low) of the same compound?
Answer: 0.852

Question: What about the normalized growth (locus YNL161W, strain CBK1, active compounds read low) of the same compound?
Answer: 1

Question: What about the normalized growth (locus YNL183C, strain NPR1, active compounds read low) of the same compound?
Answer: 0.696

Question: What about the normalized growth (locus YNL207W, strain RIO2, active compounds read low) of the same compound?
Answer: 1

Question: What about the normalized growth (locus YNL222W, strain SSU72, active compounds read low) of the same compound?
Answer: 0.999

Question: What about the normalized growth (locus YNL307C, strain MCK1 (second series), active compounds read low) of the same compound?
Answer: 0.785

Question: What about the normalized growth (locus YOL078W, strain AVO1, active compounds read low) of the same compound?
Answer: 1

Question: What about the normalized growth (locus YOL136C, strain PFK27, active compounds read low) of the same compound?
Answer: 0.84

Question: What about the normalized growth (locus YOR061W, strain CKA2, active compounds read low) of the same compound?
Answer: 0.844

Question: What about the normalized growth (locus YOR119C, strain RIO1, active compounds read low) of the same compound?
Answer: 0.915

Question: What about the normalized growth (locus YOR231W, strain MKK1, active compounds read low) of the same compound?
Answer: 0.785

Question: And the normalized growth (locus YOR329C, strain SCD5, active compounds read low)?
Answer: 1

Question: And the normalized growth (locus YPL031C, strain PHO85, active compounds read low)?
Answer: 0.806

Question: What about the normalized growth (locus YPL153C, strain RAD53, active compounds read low) of the same compound?
Answer: 0.783

Question: What about the normalized growth (locus YPL204W, strain HRR25, active compounds read low) of the same compound?
Answer: 0.777

Question: What about the normalized growth (locus YPL209C, strain IPL1, active compounds read low) of the same compound?
Answer: 1

Question: What about the normalized growth (locus YPL256C, strain CLN2, active compounds read low) of the same compound?
Answer: 0.67 (active)

Question: And the normalized growth (locus YPR025C, strain CCL1, active compounds read low)?
Answer: 1.01

Question: And the normalized growth (locus YPR106W, strain ISR1, active compounds read low)?
Answer: 0.977

Question: And the normalized growth (locus YPR111W, strain DBF20, active compounds read low)?
Answer: 0.967

Question: What about the normalized growth (strain NNK1, active compounds read low) of the same compound?
Answer: 0.972

Question: What about the normalized growth (strain TSCII, active compounds read low) of the same compound?
Answer: 1
